Screening results (PubChem)
Shown are actives, neighbours in structure and some others; about 3.7% of the full set was active somewhere.
PTHR1 agonist: PTHR1 (human) receptor agonism. HEK293 GP2 PTHR1 cells, GloSensor cAMP luminescence, 1 h. Potency, µM (titrated, usually from 115 µM), for the others: at the top dose activation, most hits filed as activators. 410,000 tested, 0.075% active. AID 743266; further: potency means the concentration at half of the fitted maximal effect; nearly all actives have a fitted effect of over 55% in size
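HEK-293-derived GP2 cells expressing PTHR1 and a GloSensor cAMP reporter, 3,000/well, plated overnight, given luciferin plus IBMX (each 0.5 mM as added) for 1 h at 37 °C, then compound for 1 h at 37 °C. Luminescence was read after 15 min at room temperature.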
BRCA1 expr act: BRCA1 expression activation | MCF7-BRCA1-FFLuc reporter, luminescence, 48 h; response scale: scaled: vehicle 0%, 10 µM genistein 100% | Potency, µM (titrated, usually from 46.1 µM), without a hit: top-dose activation, most hits filed as activators | 380,000 tested, 1.1% active | AID 624202; further: potency means the concentration at half of the fitted maximal effect; nearly all actives have a fitted effect of over 80% in size
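Luminescence from a BRCA1-driven firefly luciferase in MCF7 cells was the read-out, taken 15 min after substrate addition following 48 h compound exposure at 37 °C. Data were normalized to a 10 microM genistein control and DMSO vehicle.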
RGS4 inh: human RGS4 inhibition; Transcreener GDP fluorescence polarization, RGS4-accelerated GTP hydrolysis; AID 504845; Potency, µM (top dose mostly 114 µM), inactives show at the highest dose activity change, negative = inhibition, hits mostly inhibitors; P49798; 390,000 tested, 0.039% active; further: potency means the concentration at half of the fitted maximal effect; on the % scale 0 is the no-effect control and ±100 the full control effect; nearly all actives have a fitted effect of over 75% in size
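MLSMR compounds (23 nl, pin-transferred) preincubated 10 min at room temperature with a 500nM (2x) first reagent, then RGS4 at 900nM (2x) plus Transcreener GDP mix added; fluorescence polarization (620/688 nm) read before and after 90 min at 30 °C.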
D3 ag: D3 dopamine receptor (human) agonism | P35462 | D3R DiscoveRx beta-arrestin cells, luminescence, 90 min | max activation, % | 410,000 tested, 0.58% active | AID 652048; in the data active means max activation above about 30%; further: 0% is about no effect
Target sequence (P35462 whole entry, looked up): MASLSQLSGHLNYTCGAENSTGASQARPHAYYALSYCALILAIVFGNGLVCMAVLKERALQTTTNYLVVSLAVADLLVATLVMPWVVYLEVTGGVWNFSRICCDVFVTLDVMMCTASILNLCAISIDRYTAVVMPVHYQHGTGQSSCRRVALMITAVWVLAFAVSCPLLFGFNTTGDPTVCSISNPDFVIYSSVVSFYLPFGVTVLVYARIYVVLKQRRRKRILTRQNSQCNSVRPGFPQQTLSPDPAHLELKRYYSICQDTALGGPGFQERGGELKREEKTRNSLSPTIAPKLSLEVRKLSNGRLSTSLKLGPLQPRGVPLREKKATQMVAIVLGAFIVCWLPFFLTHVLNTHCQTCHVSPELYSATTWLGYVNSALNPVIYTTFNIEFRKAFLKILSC
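Agonist-mode cell screen: cells plated at 1500/well and incubated overnight at 37 °C, then exposed to library compounds for 90 min at 37 °C. Detection reagent was added for 30–60 min at room temperature, and luminescence was read.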
B2AR arrestin: recruits beta-arrestin to the human beta2-adrenergic receptor; Potency, µM (titrated, usually from 46.1 µM), without a hit: top-dose activation, most hits filed as activators; P07550; 330,000 tested, 0.02% active; beta-arrestin recruitment to beta2AR, cell-based reporter;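 further: potency means the concentration at half of the fitted maximal effect; 0% = DMSO controls and full agonism = EC100 isoproterenol or metaproterenol; nearly all actives have a fitted effect of over 65% in size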
Target sequence (P07550 whole entry, looked up): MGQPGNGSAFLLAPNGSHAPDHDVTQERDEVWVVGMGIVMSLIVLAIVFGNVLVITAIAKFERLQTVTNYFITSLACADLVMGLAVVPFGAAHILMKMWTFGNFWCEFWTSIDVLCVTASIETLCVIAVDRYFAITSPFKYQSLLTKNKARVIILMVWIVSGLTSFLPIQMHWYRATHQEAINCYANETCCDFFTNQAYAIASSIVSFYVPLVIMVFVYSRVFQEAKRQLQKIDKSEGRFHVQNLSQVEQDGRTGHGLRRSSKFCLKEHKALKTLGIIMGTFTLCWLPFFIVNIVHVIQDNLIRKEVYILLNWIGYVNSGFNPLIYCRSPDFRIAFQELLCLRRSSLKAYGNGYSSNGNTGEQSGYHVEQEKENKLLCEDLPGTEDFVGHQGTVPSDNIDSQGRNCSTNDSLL
D3 antag: D3 dopamine receptor (human) antagonism | P35462 | D3R cells, DiscoveRx beta-arrestin luminescence, antagonist mode; stronger effect = lower value | max response, negative = inhibition, % | 360,000 tested, 2.5% active; in the data active means max response below about -50%; inconclusive means no clear call, values can overlap the other calls; further: on the % scale 0 is the no-effect control and ±100 the full control effect
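Cells expressing the human receptor were seeded at 1500 cells/well, incubated overnight at 37 degrees C in 5% CO2, then exposed to library compounds with dopamine controls for 90 minutes at 37 degrees C before luminescent detection.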
* hit, by the source's call; i = inactive; ? = inconclusive; . = no result shown; ! = a repeat was not active; [ ] = another dose, or the depositor's remark. Unless noted, the call rests on the fitted dose curve; in most records, active means well fitted curve in the direction sought with a large enough effect; inconclusive means small, poorly fitted or top-dose-only effect, or another doubt; inactive means no such curve, though single readings can be large; an effect the other way counts as inactive or inconclusive.

SMILES | PTHR1 agonist | BRCA1 expr act | RGS4 inh | D3 ag | B2AR arrestin | D3 antag
Cc1cc(NS(=O)(=O)c2ccc(NC(=O)C(CC(C)C)N3C(=O)c4ccccc4C3=O)cc2)nc(C)n1 (stereo not drawn) | 19.7%[57.5 µM] | 1.4% | 28.5% | -7.3 | -0.5% | -8.6
COc1ccc(OCc2cc(C(=O)N3CCSCC3)no2)c(Cl)c1 | -26.7% | 11.2µM* | -17.7% | -0.1 | -0.9% | 7.0
COc1ccc(NC(=O)CCCS(=O)(=O)c2nc(-c3ccc(OC)c(OC)c3)cc(C(F)(F)F)n2)cc1OC | -38.8% | -38.0% | -33.7% | -23.7 | . | .
Cc1cc(Br)cn2c(Cc3ccsc3)c(-c3ccco3)nc12 | -45.3% | -19.7% | . | -15.3 | . | -55.6*
S=c1nc(-c2ccc(Cl)cc2)[nH][nH]1 | -9.1% | 14.2% | ? | -0.5 | -0.4% | -6.3
COc1ccc(C(=O)CCC(=O)N2CCN(c3cccc(Cl)c3)CC2)cc1 | -68.9% | 1.0% | -3.9% | -1.0 | 0.5% | 17.2
CN(C)/N=C/c1cc([N+](=O)[O-])ccc1O | i | -25.7% | -13.1% | -12.0 | 0.2% | -61.0*
COc1ccc(C(CNC(=O)c2ccc(Cl)s2)N2CCOCC2)cc1 (stereo not drawn) | -22.2% | -9.1% | -28.3% | -14.3 | 3.3% | -7.4
COc1ccc(OC)c(NC(=O)COC(=O)CCCN=C2NS(=O)(=O)c3ccccc32)c1 | i | 6.5% | 10.1% | -1.5 | -0.3% | 16.9
CSCCC(NC(=O)c1ccccc1C)C(=O)O (stereo not drawn) | i | 9.3% | 6.3% | 6.4 | -0.1% | 1.7
CCCCNC(=O)C1CCN(Cc2ccc(OCc3ccccc3)cc2)CC1 | -32.3%[57.5 µM] | 18.1% | 9.0% | -7.2 | -1.0% | 0.0
Cn1c(=O)c2c(ncn2CC(=O)OCC(=O)Nc2cc(Cl)ccc2Cl)n(C)c1=O | i | -5.3% | -31.2% | 5.5 | -1.5% | -4.0
COc1cccc(CN(C)C[C@H]2OCc3cnnn3CCCC(=O)N([C@H](C)CO)C[C@@H]2C)c1 | -20.6% | 7.5% | . | 1.2 | . | 3.4
O=C(NCCCN1CCN(c2ccccc2F)CC1)C1CCCN(S(=O)(=O)c2cnc[nH]2)C1 (stereo not drawn) | -12.7% | -10.9% | -2.7% | 6.3 | -0.4% | -70.6*
CC(C)Oc1ccc(CCC(=O)N/N=C/c2ccc3c(c2)OCO3)cc1 | -10.4% | -18.8% | -14.6% | 6.3 | 0.5% | 15.6
COc1cc(OC)nc(C(NC(=O)C2CCN(Cc3ccc(N(C)C)cc3)CC2)c2ccc(F)cc2)n1 (stereo not drawn) | i | 3.4% | . | -14.7 | . | ?
Cc1ccc(O)c(NC(=O)C2CC(c3cccc(Br)c3)=NO2)c1 (stereo not drawn) | i | -35.8% | -20.8%[56.9 µM] | 3.3 | -0.7% | -20.2
CN(C)CCOCCOc1ccc(Cl)cc1Br | -22.7% | -12.9% | -2.3% | -19.0 | 0.3% | -75.9*
FC(F)(F)c1ccc(C2Nc3cccc4cccc(c34)N2)cc1 | -23.2% | -50.0% | ? | -2.6 | 0.0% | -9.2
Cc1cccnc1C(NC(=O)C1CCN(Cc2ccccc2)CC1)c1ccc(F)cc1 (stereo not drawn) | -15.5% | -25.7% | . | -11.7 | . | -54.8*
CCCCNS(=O)(=O)c1ccc2nc(-c3cccnc3)cc(C(=O)NC3CCCC3)c2c1 | i | -4.2% | -20.1% | 14.8 | -0.2% | 8.7
CC(=O)c1ccc(OC2(C)CCN(Cc3ccc(C)cc3)C2)cc1 (stereo not drawn) | -4.4% | 12.0% | . | -10.9 | . | -101.9*
O=C(O)C(O)(c1ccccc1)C(O)c1ccccc1 (stereo not drawn) | -18.7% | -1.7% | -95.4% | -9.0 | . | -17.1
Cc1ccc(OCCCCN2CCc3ccccc3C2)cc1 | i | -54.4% | 2.6% | -19.2 | -0.3% | -100.0*
O=C(Nc1ccc([N+](=O)[O-])cc1)c1cccc([N+](=O)[O-])c1 | -12.5% | 0.3% | . | 3.9 | . | 16.4
SMILES | PTHR1 agonist | BRCA1 expr act | RGS4 inh | D3 ag | B2AR arrestin | D3 antag
O=C(NC1CCCC1)c1cc2cc(Br)ccc2o1 | -41.8% | 3.16µM* | -20.8% | -13.0 | 0.0% | -20.5
CC(NCC(O)COc1ccccc1)C1COc2ccccc2O1 (stereo not drawn) | i | 1.4% | 5.2% | -3.6 | 0.5% | -85.4*
COC(=O)c1ccc(CN2CCCCC2)cc1 | i | -8.7% | 4.3% | -24.2 | -0.6% | -55.7*
Cc1n[nH]c(C)c1Sc1ccccc1N=Cc1cc(Cl)cc([N+](=O)[O-])c1O | -10.7% | -25.7% | -3.6% | -15.3 | 0.1% | -131.2*
Cc1ccc(NC(=O)c2ccc(C(C)(C)C)cc2)cc1[N+](=O)[O-] | -3.5% | 8.91µM* | -18.6% | 6.8 | 1.1% | 14.1
COc1cc(OC)cc(C(=O)NCC(=O)Nc2ccc(-c3ccccc3)cc2)c1 | i | 28.5% | -17.0% | -24.1 | 0.7% | -59.5*
COc1ccc(N2CC(NC(=O)c3ccc(S(=O)(=O)N4CCCC4)cc3)CC2=O)cc1 (stereo not drawn) | 1.4% | . | -22.9% | -10.5 | . | .
O=C1C=C(OCCF)CC(c2ccccc2C(F)(F)F)O1 (stereo not drawn) | i | . | . | 1.2 | . | 21.1
COc1ccc(OC)c(/C=C/C(=O)N2C(=O)c3cccc(N)c3C2=O)c1 | i | -82.8% | -45.1% | 1.8 | 4.5% | -64.8*
Cc1ccccc1CN(C)CCc1ccccn1 | -28.4% | -8.1% | 19.7% | -5.7 | 0.2% | -12.7
Cc1cccc(-n2c(C)cc(/C=N\NC(=O)c3ccco3)c2C)c1 | -16.4% | 8.91µM* | 3.5% | -16.9 | 0.1% | -23.8
OC(c1cccc(CN2CCCCC2)c1)c1ncc(-c2ccccc2Cl)[nH]1 (stereo not drawn) | -13.4% | 19.7% | . | -12.0 | . | -1.0
N/C(CSc1ncccc1C(F)(F)F)=N\O | i | 23.6% | 26.5% | 8.1 | -0.6% | 10.8
CCN(N=O)[C@@H](Cc1ccccc1)CN(N=O)[C@@H](Cc1ccccc1)CN(C)N=O | ? | 6.1% | -19.9% | 32.1* | -0.3% | 0.0
Cc1ccc(OCCCN2CCOCC2)c([N+](=O)[O-])c1 | i | ? | 0.5% | -10.3 | 1.0% | ?
COc1ccccc1/C=C/c1ccc2cccc(O)c2n1 | -5.4% | 74.3% | -11.9% | -17.4 | -0.4% | -11.7
COCCn1c(C)cc(C(=O)COC(=O)c2ccc3ncsc3c2)c1C | -12.9%[57.5 µM] | 11.2µM* | -77.0%[11.4 µM] | 6.9 | 0.1% | -55.4*
COc1ccc(C)cc1S(=O)(=O)NNc1nc(C)cc(C)n1 | -11.3% | -30.6% | -7.8% | 0.5 | -0.3% | -22.6
O=[N+]([O-])c1ccccc1/C=C/CN1CCCCC1 | i | 2.3% | 23.9% | -28.1 | 0.5% | -70.5*
CCCCCC[N+](C)(C)CC/C=C1/c2ccccc2Sc2ccc(Cl)cc21 | -52.9% | -3.7% | -40.3% | -9.6 | -0.7% | -105.4*
Cc1ccc(S(=O)(=O)N/N=C/c2cc([N+](=O)[O-])ccc2O)cc1[N+](=O)[O-] | -4.1% | -8.8% | ? | -1.3 | -0.3% | -16.9
